Rows were chosen to be rich in hits. Some 1.7% of all compounds tested hit in one or more screens of this group.
PTHR1 agonist = qHTS for PTHR1 Agonists: Primary Screen; Parathyroid hormone/parathyroid hormone-related peptide receptor (Homo sapiens), Q03431; HEK293 GP2 PTHR1 cells, GloSensor cAMP luminescence, 1 h; Potency, µM (series often up to 115 µM), inactives show at the top dose activation, most hits filed as activators; actives 0.075% (n = 410,000); further: nearly all actives have a fitted effect of over 55% in size
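HEK-293-derived GP2 cells expressing PTHR1 and a GloSensor cAMP reporter, 3,000/well, plated overnight, given luciferin plus IBMX (each 0.5 mM as added) for 1 h at 37 °C, then compound for 1 h at 37 °C. Luminescence was read after 15 min at room temperature.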
GLP-1R inv ag = qHTS of GLP-1 Receptor Inverse Agonists (Inhibition Mode); Potency, µM (top dose mostly 38.3 µM), inactives show top-dose activity change, negative = inhibition, usual class: inhibitors; HEK293 GLP-1R CRE-luciferase, luminescence, 24 h; GLP-1R form is constitutively active; actives 1.6% (n = 410,000); Glucagon-like peptide 1 receptor (Homo sapiens), P43220; further: on the % scale 0 is the no-effect control and ±100 the full control effect; nearly all actives have a fitted effect of over 55% in size
Target sequence (P43220 whole entry, looked up): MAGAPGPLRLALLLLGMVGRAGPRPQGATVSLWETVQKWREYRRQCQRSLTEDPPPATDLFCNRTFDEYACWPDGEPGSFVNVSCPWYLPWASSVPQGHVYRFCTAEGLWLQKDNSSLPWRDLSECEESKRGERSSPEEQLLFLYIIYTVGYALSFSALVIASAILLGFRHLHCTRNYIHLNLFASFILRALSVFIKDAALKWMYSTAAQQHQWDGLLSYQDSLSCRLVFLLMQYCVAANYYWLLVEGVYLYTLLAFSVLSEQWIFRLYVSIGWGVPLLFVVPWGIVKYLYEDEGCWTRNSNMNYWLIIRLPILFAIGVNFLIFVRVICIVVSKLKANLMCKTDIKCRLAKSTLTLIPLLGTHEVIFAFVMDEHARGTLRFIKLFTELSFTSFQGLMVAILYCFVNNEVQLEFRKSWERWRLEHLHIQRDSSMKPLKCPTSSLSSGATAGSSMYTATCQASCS
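Inverse agonists were sought by their lowering of basal cAMP reporter luciferase output in HEK293 cells stably carrying constitutively active human GLP-1R, after 24 h compound treatment.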
HEK293 tox = qHTS of GLP-1 Receptor Inverse Agonists: Cytotox Screen | HEK293 cAMP-luciferase reporter cells, luminescence, 24 h | Potency, µM (titrated, usually from 38.3 µM), without a hit: at the highest dose activity change, negative = inhibition, actives largely listed as inhibitors | actives 0.13% (n = 410,000);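 further: loss of luciferase light is scored as toxicity; on the % scale 0 is the no-effect control and ±100 the full control effect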
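Here, cytotoxicity is scored as loss of luminescence. The MLSMR collection was tested on cells seeded in medium containing 10% Nu serum, with a 24 hr compound exposure preceded by 12 hours of culture.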
GLP-1R agonist = qHTS of GLP-1 Receptor Agonists; Glucagon-like peptide 1 receptor (Homo sapiens), P43220; HEK293 GLP-1R CRE-luciferase, luminescence, 4-6 h; cells express a hypersensitive GLP-1R form; Potency, µM (titrated, usually from 45.6 µM), inactives show top-dose activation, usual class: activators; actives 0.007% (n = 380,000); AID 624172, 2012; further: % of control where 0% means no effect
* hit, by the source's call; i = inactive; ? = inconclusive; nt = no result given; [ ] = remark or other dose. The call rests on the fitted dose curve; in most records, active means well fitted curve in the direction sought with a large enough effect; inconclusive means small, poorly fitted or top-dose-only effect, or another doubt; inactive means no such curve, though single readings can be large; an effect the other way counts as inactive or inconclusive. Potency means the concentration at half of the fitted maximal effect.

SMILES	PTHR1 agonist	GLP-1R inv ag	HEK293 tox	GLP-1R agonist
COc1ccccc1NC(=S)NCC1CCCCC1	1%	10µM*	?	5%
COc1ccc(CN(Cc2ccco2)c2cnc(S(C)(=O)=O)nc2C(=O)Nc2ccc(F)cc2)cc1	-29%	?	-8%	nt
COc1ccccc1-c1nc2c(c(SCc3cc(C)ccc3C)n1)Cc1c(CO)cnc(C)c1O2	i	52%	-10%	nt
CC(C)C[C@H]1CNC(=S)N1CC1CCN(CCC23CC4CC(CC(C4)C2)C3)CC1	-41%	10µM*	-2%	0%
CC(C)(C)OC(=O)N1CCC[C@H]1c1nnc(SCc2ccccc2Cl)o1	-33%[57.5 µM]	?	-13%	2%
Cc1cc(NC(=O)CSc2nc(-c3ccco3)cc(C(F)(F)F)n2)n(-c2ccccc2)n1	-7%[57.5 µM]	-25%	-11%	9%
OCCN(CCO)c1ccc(C(c2ccccc2Cl)c2ccc(N(CCO)CCO)cc2Cl)c(Cl)c1	-10%	5µM*	?	-5%
CN1CCC(N(C)S(=O)(=O)c2ccc(NC(=O)COc3cccc(Cl)c3)cc2)CC1	-3%	2.8µM*	-5%	2%
COc1cccc(N/C(SCc2ccccc2C)=C(/C#N)C(=O)NCc2cccs2)c1	i	7.1µM*	15%	-5%
Cc1nn(-c2ccccc2)c(C)c1C(=O)NCc1ccc(F)cc1	i	1%	-12%	0%
COc1ccccc1Nc1c2c(nc3ccccc13)CCC2	i	?	?	5%
CCNC(=S)N/N=C(\C)c1cc2ccccc2o1	i	4.5µM*	?	21%
CCN(CC)CCN1C(=O)c2ccccc2NC1c1ccc(Br)cc1 (centres undefined)	-1%	10µM*	-3%	2%
COc1ccc(OCC(O)Cn2ccnc2C)cc1 (centres undefined)	10µM*	10%	-16%	-2%
C/C(=C\C(=O)c1ccc(Br)cc1)NNC(=O)c1ccc(O)cc1	25%	4.5µM*	?	-7%
O=C(NC1CC1)c1ccc(CS(=O)c2ccccc2)o1 (centres undefined)	-2%	8%	-11%	-4%
Cc1ncc(C(O)c2ccc(N(C)C)cc2)n1Cc1ccccc1 (centres undefined)	-19%	-19%	3%	6%
CC(C)c1ccc2c(c1)CCC1C(C)(CN)CCCC21C (centres undefined)	i	5.6µM*	?	1%
COC(=O)c1cccc(C23CC4(C2)[C@H](CN(C)[C@@H]4c2ccccc2)C3c2ccccc2)c1 (some centres undefined)	i	8.9µM*	2%	2%
COc1cc(Cl)c(C)cc1Nc1c2c(nc3ccccc13)CCC2	-1%	11µM*	?	nt
O=C(Nc1cccc(C(F)(F)F)c1)c1cccnc1N1CCCC1	i	11µM*	10%	16%
COc1ccc(CCNC(=O)C(=O)NCC(c2cccs2)S(=O)(=O)c2cccs2)cc1 (centres undefined)	-15%	?	-15%	nt
Cc1ccc(S(=O)(=O)N2C[C@H]3N(C(=O)OC(C)C)N(C(=O)OC(C)C)C[C@H](OC(=O)NCC4CCCCC4)[C@@]3(O)C2)cc1	-13%	4.5µM*	?	-3%
COCC1=C(C(=O)OC(C)OC(=O)OC(C)C)N2C(=O)C(NC(=O)/C(=N\OC)c3csc(N)n3)C2SC1 (centres undefined)	nt	nt	nt	-6%
O=C(CCc1nc2cccnc2n1Cc1ccccc1)NCc1cccc(Cl)c1	-44%	-6%	0%	nt
SMILES	PTHR1 agonist	GLP-1R inv ag	HEK293 tox	GLP-1R agonist
CC(=O)c1ccc(OCCCC(=O)Nc2ccc(Cl)c(S(=O)(=O)N3CCOCC3)c2)cc1	-47%	1%	-7%	2%
N=c1c2c(n(Cc3ccc(Cl)cc3)c3c1CCC3)CCC2	-34%	-8%	-9%	-3%
Cc1nc(N2CCN(C(=O)c3ccco3)CC2)c(C#N)c2c1CCCC2	-41%	1%	3%	-4%
Cc1ccc(CN(C)C(=O)c2ccccc2Sc2ccccc2C#N)cc1	-23%	10µM*	2%	6%
COc1ccc(-c2csc(N(CCCN(C)C)C(=O)c3ccccc3C)n2)cc1	i	2.8µM*	?	-3%
COCCNC(=S)N1CCN(c2nc(-c3ccccc3)cs2)CC1	-75%	-17%	-4%	-3%

Screening results as filed in PubChem.
